From paper PMC5540273 (PLoS ONE, 2017)

Assays:
Conditions in all cases: concentration: 1 μM,replicates: in singlicate; n = 1
NIM1 = test system: T1, NIM1
T1 construct: gene MGC42105

NLK = test system: NLK
OSR1 = test system: T2, OSR1
T2 construct: gene OXSR1

PAK1 = test system: PAK1
PAK2 = test system: PAK2
PAK3 = test system: PAK3
PAK4 = test system: PAK4
PAK6 = test system: PAK6
PAK7 = test system: PAK7
PCTK1 = test system: T3, PCTK1
T3 construct: gene CDK16
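Note: KINOMEscan kinase panel screen.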

SMILES | %Inh (NIM1) | %Inh (NLK) | %Inh (OSR1) | %Inh (PAK1) | %Inh (PAK2) | %Inh (PAK3) | %Inh (PAK4) | %Inh (PAK6) | %Inh (PAK7) | %Inh (PCTK1)
Cc1n[nH]c2cc(Nc3ccnc(Nc4cccc(CN5CCOCC5)c4)n3)ccc12 [GW682569] | 22% | 18% | 0% | 0% | 0% | 0% | 2% | 1% | 20% | 0%
N#Cc1cccc(C(=O)NC2CCN(c3ccnc(Nc4ccc(F)cc4)n3)C2)c1 (stereo not shown) [GSK1379708] | 16% | 0% | 6% | 0% | 4% | 0% | 0% | 27% | 0% | 1%
C[C@@H](Oc1cc(-n2cnc3cc(-c4ccncc4)ccc32)sc1C(N)=O)c1ccccc1Cl [GSK479719] | 51% | 0% | 18% | 21% | 22% | 27% | 0% | 5% | 94.2% | 1%
CN1CCN(CCCNc2nccc(-c3c(-c4ccc(F)cc4)nn4cc(C(N)=O)ccc34)n2)CC1 [GW622475] | 9% | 70% | 19% | 26% | 22% | 34% | 0% | 7% | 24% | 6%
O=C(Nc1ccccc1)c1cccc(Oc2ccc3nccn3n2)c1 | 1% | 0% | 0% | 0% | 0% | 5% | 0% | 9% | 0% | 0%
NC(=O)Nc1sc(-c2ccc(F)cc2)cc1C(N)=O [GW789449] | 14% | 0% | 16% | 0% | 4% | 24% | 11% | 12% | 1% | 0%
COc1cc2c(Nc3ccc(NC(=O)c4ccccc4)cc3)ncnc2cc1OCCCN1CCOCC1 [GSK301329] | 16% | 7% | 20% | 0% | 3% | 30% | 0% | 5% | 0% | 3%
COC(=O)c1cccc(NC(=O)NC2CCN(c3ccnc(NCc4ccc(F)cc4)n3)CC2)c1 [GSK1379860] | 15% | 0% | 19% | 0% | 0% | 0% | 0% | 0% | 0% | 8%
Cc1nnc(-c2ccc3occ(-c4ccc(S(C)=O)cc4)c3n2)o1 (stereo not shown) | 0% | 55% | 0% | 4% | 0% | 0% | 0% | 3% | 0% | 0%
CS(=O)(=O)Nc1ccc(-c2ccnc3[nH]ccc23)cc1 [GSK993273] | 13% | 30% | 41% | 26% | 27% | 51% | 0% | 11% | 3% | 15%
Cn1ccc2ncnc(Oc3ccc(NC(=O)Nc4cccc(C(F)(F)F)c4)c(Cl)c3)c21 | 0% | 25% | 0% | 10% | 17% | 21% | 15% | 1% | 1% | 0%
CSc1nccc(-c2c(-c3ccc(F)cc3)ncn2CCCN2CCOCC2)n1.Cl [SB-217146] | 0% | 0% | 0% | 3% | 43% | 0% | 10% | 0% | 0% | 0%
C[C@@H](Oc1cc(-n2cnc3cc(-c4cnn(C)c4)ccc32)sc1C(N)=O)c1ccccc1Cl [GSK580432] | 64% | 0% | 12% | 0% | 13% | 63% | 0% | 2% | 0% | 0%
Cc1cccc(-c2nc(Nc3ccncc3)c3sccc3n2)n1 [GW869641] | 35% | 60% | 24% | 15% | 30% | 50% | 23% | 11% | 2% | 22%
O=C(Nc1cccc(C(F)(F)F)c1)c1cccc(Oc2ccc3nccn3n2)c1 | 44% | 0% | 0% | 0% | 0% | 20% | 8% | 1% | 0% | 21%
O=C(Nc1cccc(Oc2ccc3nccn3n2)c1)Nc1cccc(C(F)(F)F)c1 | 14% | 19% | 0% | 0% | 0% | 0% | 0% | 5% | 0% | 0%
CNC(=O)c1ccccc1Nc1nc(Nc2cccc(CS(C)(=O)=O)c2)ncc1C.O=CO [GSK1520489] | 97.4% | 39% | 28% | 64% | 52% | 97.8% | 55% | 79% | 85% | 6%

SMILES | %Inh (NIM1) | %Inh (NLK) | %Inh (OSR1) | %Inh (PAK1) | %Inh (PAK2) | %Inh (PAK3) | %Inh (PAK4) | %Inh (PAK6) | %Inh (PAK7) | %Inh (PCTK1)
CCN1CCN(CCCC(=O)Nc2n[nH]c3nc(-c4ccc(O)cc4)c(Br)cc23)CC1 [SB-731579] | 3% | 0% | 0% | 0% | 33% | 36% | 61% | 0% | 7% | 56%
FC(F)(F)c1cc(Br)cc(Nc2nccc(-c3cnn4ncccc34)n2)c1 [GW810578] | 0% | 0% | 2% | 11% | 45% | 27% | 22% | 20% | 6% | 3%
C[C@@H]1CNc2c(sc3ccc4nc(-c5ccc(O)cc5)ccc4c23)C(=O)N1 | 26% | 8% | 0% | 20% | 32% | 0% | 9% | 17% | 0% | 0%
CN(c1ccc2c(c1)nc(NCc1ccc(F)cc1)n2C)c1ccnc(Nc2ccc(CS(C)(=O)=O)cc2)n1.Cl [GW813244] | 0% | 0% | 0% | 10% | 35% | 12% | 15% | 0% | 0% | 0%
CN(c1ccccc1CNc1nc(Nc2ccc3c(c2)CC(=O)N3)ncc1C(F)(F)F)S(C)(=O)=O | 0% | 0% | 0% | 0% | 0% | 68% | 2% | 0% | 11% | 28%
CC(C(=O)NC1CCN(c2ccnc(Nc3ccc(F)cc3)n2)C1)c1ccc(Cl)cc1 (stereo not shown) [GSK1379713] | 17% | 0% | 5% | 5% | 2% | 0% | 0% | 0% | 0% | 3%
O=C1NCCc2[nH]c(-c3ccncc3)cc21 | 45% | 22% | 3% | 38% | 40% | 42% | 14% | 17% | 0% | 0%
Nc1nccc(-c2ccc3c(N)n[nH]c3c2)n1 [GSK1034945] | 17% | 33% | 6% | 18% | 11% | 7% | 0% | 0% | 2% | 0%
Cn1ccc2ncnc(Oc3ccc(NC(=O)Nc4cncc(C(F)(F)F)c4)c(Cl)c3)c21 | 0% | 9% | 0% | 25% | 0% | 0% | 1% | 0% | 0% | 0%
CCn1c(-c2nonc2N)nc2cncc(CNC3CCNCC3)c21.Cl [SB-747651] | 31% | 18% | 4% | 0% | 51% | 45% | 0% | 2% | 0% | 8%
CN1CCN(CCNc2nc3cc(Oc4ccc(NC(=O)Nc5cc(C(F)(F)F)ccc5F)cc4)ccc3[nH]2)CC1.Cl.Cl [GW768504] | 0% | 0% | 0% | 0% | 30% | 6% | 10% | 0% | 0% | 0%
Cc1ccc2c(-c3ccnc(Nc4ccc(C(F)(F)F)cc4)n3)cnn2n1 [GW819776] | 3% | 24% | 0% | 1% | 50% | 18% | 0% | 0% | 0% | 6%
COC(=O)c1cccc(NC(=O)NC2CCN(c3ccnc(Nc4cc(OC)c(OC)c(OC)c4)n3)C2)c1 (stereo not shown) [GSK1379767] | 40% | 32% | 0% | 10% | 0% | 18% | 5% | 0% | 18% | 0%
Cc1ccc(CC(=O)N2CCc3cc(-c4cn(C)c5ncnc(N)c45)ccc32)cc1 [GSK2634758] | 13% | 1% | 0% | 0% | 0% | 49% | 0% | 100% | 0% | 0%
CS(=O)c1ccc(-c2coc3ccc(-c4n[nH]c(=O)o4)cc23)cc1 (stereo not shown) | 7% | 11% | 83% | 0% | 36% | 18% | 4% | 5% | 19% | 14%
COc1cc2ncn(-c3cc(OCC4CCCCC4)c(C(N)=O)s3)c2cc1OC [GSK204559] | 3% | 0% | 15% | 9% | 17% | 18% | 0% | 0% | 1% | 3%
CC(=O)c1c(-c2ccncc2)[nH]c(-c2ccncc2)c1C [GW493036] | 8% | 18% | 3% | 15% | 19% | 20% | 0% | 2% | 0% | 4%
